Experimental data reported in PubChem BioAssay AID2546 (National Center for Advancing Translational Sciences (NCATS), 2010).
Out of some 310,000 compounds screened, about 11,000 (3.5%) were called active. Roughly 8% stayed inconclusive and do not appear here. This is one part of a sample in which actives are shown more often than they occur. Values without a mark were called inactive. Calls follow the shape of the dose curve; as a rule, active = well fitted inhibition curve with a large enough effect; inconclusive = small, poorly fitted or top-dose-only effect, or effect the other way; inactive = flat fitted curve, though single readings scatter.

assay: VP16 counterscreen qHTS for inhibitors of ROR gamma transcriptional activity; conditions: Drosophila S2 Gal4-VP16 UAS-luciferase, luminescence, 20 h; series mostly up to 53.6 µM; activity, negative = inhibition: at the top concentration;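 also: Gal4-VP16 expression switched on by copper sulfate through the metallothionein promoter; nearly all actives have a fitted effect of over 50% in size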
% is scaled to controls: 0 for no effect and ±100 for the full control effect; potency is read from the fitted curve at half-maximal effect.

Row | Compound | activity, negative = inhibition | Potency
1 | O=C1C=C(c2ccc(Cl)cc2)C(=O)N1Nc1ccccc1 |  | 3980 nM (active)
2 | Cc1c(Cl)cccc1NC(=S)N(Cc1ccccc1)Cc1cccnc1 | -4.7% | 
3 | CCCCNC(=O)c1ccc(-n2c(=S)[nH]c3ccccc3c2=O)cc1 | 14.8% | 
4 | Cc1ccc(NC(=O)c2cc3ccccc3o2)cc1 | 7.14% | 
5 | Cc1ccc(C)c(N2CCN(C(=O)CCCn3c(=O)c4cccn4c4cccnc43)CC2)c1 | -5.07% | 
6 | CCCCCCCCn1c2c(c(=N)c3c1CCC3)CCCC2 |  | 2510 nM (active)
7 | CCC(CC)COC(=O)C1=C(C)NC(=O)NC1c1ccc([N+](=O)[O-])cc1 (stereo not given) | -3.51% | 
8 | CC(C)(C)CC(C)(C)NCC(O)COCCOc1ccc(Br)cc1 (stereo not given) |  | 11200 nM (active)
9 | COc1ccc(OCC(O)CNCCNc2nccc(C(F)(F)F)n2)cc1 (stereo not given) | -3.87% | 
10 | COCCn1c(SCC(=O)N2CCCCCC2)nc2c(c1=O)SCC2 | 4.31% | 
11 | Cc1ccc(-c2csc(-c3c[nH]c4ccccc34)n2)cc1 | 13.1% | 
12 | CCCNC(=O)COc1coc(CN2CCN(Cc3ccccc3)CC2)cc1=O | -4% | 
13 | O=C(O)c1ccccc1-c1ccccc1C(=O)Nc1nccs1 | -6.71% | 
14 | O=C(c1cnn(-c2ccc(Cl)cc2)c1)c1ccccc1O | -29.8% | 
15 | O=C(/C=C/c1ccco1)Nc1cccc(-c2nc3ccccc3[nH]2)c1 | 12.4% | 
16 | O=C(COc1ncnc2ccccc12)NC(=O)NCc1ccccc1 | 16.6% | 
17 | Cc1cc(O)cc(O)c1C(=O)Cc1cnn(-c2ccccc2)c1 |  | 355 nM (active)
18 | CN(C)S(=O)(=O)c1ccc(NC(=O)N2CCOCC2)cc1 | -9.25% | 
19 | COc1ccc(OCc2cc(C(=O)N3CCCC3)no2)c2ccccc12 | 12.5% | 
20 | COc1ccc(NC(=O)/C(Cl)=C(/Cl)S(=O)Cc2ccc(C)cc2)cn1 (stereo not given) | -8.88% | 
21 | Cc1ccc(C(=O)CSc2nnc(Cn3nnc4ccccc43)n2C)cc1 | 15.3% | 
22 | CN(C)c1nc(=Nc2cccc(Cl)c2)ss1 |  | 891 nM (active)
23 | CCOC(=O)c1ccc(NC(=O)Cn2cnc3cc(C)c(C)cc32)cc1 |  | 7080 nM (active)
24 | COCCCNS(=O)(=O)c1cccc(S(=O)(=O)c2cccc(S(=O)(=O)NCCCOC)c2)c1 | -23.9% | 

Row | Compound | activity, negative = inhibition | Potency
25 | CCOc1cccc(/C=N/NC(=S)NCCN2CCOCC2)c1O |  | 2240 nM (active)
26 | CCOC(=O)C1=C(O)CSC1=Nc1cccc(Cl)c1 | 0.63% | 
27 | C/C(=N\Nc1nc2ccccc2[nH]1)c1cccs1 |  | 6310 nM (active)
28 | Cc1cc(NC(=O)COc2ccc(Cl)cc2Cl)n(CCC#N)n1 | 11.1% | 
29 | O=C(Nc1cccc(F)c1)NC1CCCCCCC1 | 17.7% | 
30 | CCN1CCN(c2cc3nc(C)n(Cc4ccccc4)c(=O)c3cc2NC(=O)c2ccccc2F)CC1 |  | 11200 nM (active)
31 | CCc1ccccc1NC1c2ccccc2C(=O)N1c1cccnc1 (stereo not given) | 7.01% | 
32 | OC(COc1ccc(Br)cc1)CN1CCCC1 (stereo not given) | -6.56% | 
33 | C/C(=N\NC(=O)c1ccc2ccccc2c1)c1cccnc1 | -1.37% | 
34 | Cc1ccccc1N1CC(C(=O)Nc2nnc(SCCC3OCCO3)s2)CC1=O (stereo not given) | -0.0441% | 
35 | COc1ccc(-c2csc(NC3OC(=O)c4ccccc43)n2)cc1 (stereo not given) | 9.71% | 
36 | CCc1ccc(NC(=O)Cn2nc(C)c([N+](=O)[O-])c2C)cc1 | 6.54% | 
37 | COc1cccc(C(C(=O)NC2CCCC2)N(C(=O)c2ccco2)c2cccc(C(C)=O)c2)c1OC (stereo not given) | 8.49% | 
38 | CCCOc1ccc(Cc2c(Cl)nc(SC)nc2NC)cc1 |  | 7080 nM (active)
39 | C=CCn1c(=S)sc2c(=O)[nH]c(C)nc21 | 4.03% | 
40 | COc1cc(NC(=S)NCc2ccc(S(N)(=O)=O)cc2)cc(OC)c1 | 10.1% | 
41 | CC1CC(C)CN(c2ccc(S(=O)(=O)N3CCOCC3)cc2)C1 (stereo not given) | -4.83% | 
42 | COc1ccc(N2CCN(C(=O)[C@@H](NC(=O)c3cc(OC)cc(OC)c3)C(C)C)CC2)cc1 | 3.33% | 
43 | CCCC(=O)Nc1cccc(NC(=S)NC(=O)C(C)Oc2ccc(Cl)cc2Cl)c1 (stereo not given) |  | 2820 nM (active)
44 | CC(C)(c1ccccc1)c1ccc(OCCN2CCCC2)cc1 | -7.2% | 
45 | CCCN1CCn2c3c(c4cc(Br)ccc42)CCCC31 (stereo not given) | 1.59% | 
46 | Cc1ccnc(NS(=O)(=O)c2ccc(NC(=O)c3oc4ccc(F)cc4c3C)cc2)n1 | -12.4% | 
47 | Cc1cc(C)cc(C(=O)OCC(=O)NCCNC(=O)COC(=O)c2cc(C)cc(C)c2)c1 |  | 89.1 nM (active)
48 | CCCc1nnc(SCC(=O)Nc2ccc(C(=O)OCC)cc2)o1 | -11.9% | 

Row | Compound | activity, negative = inhibition | Potency
49 | O=C(Nc1ccccc1C(=O)NCC1CCCO1)c1ccccc1F (stereo not given) | 6.59% | 
50 | COc1ccc(CCNC(=S)NC(=O)/C=C/c2ccc(C)cc2)cc1OC |  | 10000 nM (active)
51 | COc1cccc(NC(=O)CCc2nnc3ccc(N4CCC(C)CC4)nn23)c1 | -2.26% | 
52 | Cc1ccc(Oc2cc(NC(=O)CCCn3nc(C)c([N+](=O)[O-])c3C)cc([N+](=O)[O-])c2)cc1 |  | 1000 nM (active)
53 | COc1cc(/C=N/O)ccc1OCc1ccc([N+](=O)[O-])cc1 | -14.8% | 
54 | COC(=O)c1ccc(CN2CCCC(C(=O)Nc3cccc(-n4cnnn4)c3)C2)cc1 (stereo not given) | -0.887% | 
55 | O=[N+]([O-])c1cc([N+](=O)[O-])c(Oc2cc(F)cc(F)c2F)cc1NN1CCCCC1 | 4.75% | 
56 | O=C(Nc1ccc2nc3n(c(=O)c2c1)CCCCC3)c1ccccc1Cl | -19.2% | 
57 | C/C(=N\O)C1(C)N(O)C(C)(C)C(c2ccc(Br)cc2)=[N+]1[O-] (stereo not given) | 24.1% | 
58 | C#CCOc1ccc(/C=C2/C(=O)ON=C2C)cc1OCC | -17.6% | 
59 | COc1ccc(Cl)cc1CSc1ncn[nH]1 | 0.416% | 
60 | CN(C)/N=C/c1cn(-c2ccccc2)nc1-c1cccnc1 | -6.24% | 
61 | CCn1cc(C(=O)NCC(=O)NC(C)(C)CO)c(=O)c2cc3c(cc21)OCO3 | -2.53% | 
62 | O=C(O)c1ccc(NC(=O)c2cn(-c3ccccc3)nc2-c2ccc(Cl)cc2)cc1 | -9.81% | 
63 | COc1cccc(-c2nc3n(n2)C(c2ccccc2Cl)C(C(N)=O)=C(C)N3)c1 (stereo not given) | -5.08% | 
64 | COc1cccc(/C=N/NC(=O)c2cccc([N+](=O)[O-])c2)c1OS(=O)(=O)c1ccc(C)cc1 | -1.03% | 
65 | COc1ccc(CCNC(=O)CS(=O)(=O)Cc2nc(-c3ccc(C)cc3)oc2C)cc1OC | 0.714% | 
66 | Cc1ccc2c(c1)N(CC(=O)N1CCOCC1)C(=O)CO2 | -15.3% | 
67 | COc1ccc2oc(C(=O)NCc3ccco3)c(C)c2c1 | 27.1% | 
68 | CCCn1nnnc1NC(=O)COc1ccc(Cl)cc1C |  | 2000 nM (active)
69 | COC(=O)c1c(NC(=O)c2ccccc2F)sc2c1C(C(=O)OC)CC2 (stereo not given) | 6.15% | 
70 | COc1cccc(-c2nc(CS(=O)CC(=O)NCc3ccc(F)cc3)c(C)o2)c1 (stereo not given) | -0.425% | 
